PREPL inhibitor – inhibitors of human prolyl oligopeptidase-like enzyme PREPL; 320,000 compounds, 0.68% hits; inhibition, % at 5.96 µM; recombinant PREPL, fluorescence polarization activity-based probe; in the data active = inhibition above about 43%;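 also: 0% = enzyme with DMSO and 100% = wells lacking enzyme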
TMEM16A inh – inhibitors of mouse TMEM16A calcium-activated chloride channel. Q8BHY3. HEK293 TMEM16A/YFP iodide influx fluorescence, ionomycin. normalized B-score (activity score, 25-100; higher = stronger inhibition) at 10 µM. 310,000 compounds, 1.2% hits. AID 588511;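 active = ratio plate-corrected score three or more library SD toward inhibition, starting fluorescence score within five deviations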;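 also: score derived from kinetic fluorescence span divided by baseline fluorescence per well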
Target sequence (Q8BHY3 whole entry, looked up): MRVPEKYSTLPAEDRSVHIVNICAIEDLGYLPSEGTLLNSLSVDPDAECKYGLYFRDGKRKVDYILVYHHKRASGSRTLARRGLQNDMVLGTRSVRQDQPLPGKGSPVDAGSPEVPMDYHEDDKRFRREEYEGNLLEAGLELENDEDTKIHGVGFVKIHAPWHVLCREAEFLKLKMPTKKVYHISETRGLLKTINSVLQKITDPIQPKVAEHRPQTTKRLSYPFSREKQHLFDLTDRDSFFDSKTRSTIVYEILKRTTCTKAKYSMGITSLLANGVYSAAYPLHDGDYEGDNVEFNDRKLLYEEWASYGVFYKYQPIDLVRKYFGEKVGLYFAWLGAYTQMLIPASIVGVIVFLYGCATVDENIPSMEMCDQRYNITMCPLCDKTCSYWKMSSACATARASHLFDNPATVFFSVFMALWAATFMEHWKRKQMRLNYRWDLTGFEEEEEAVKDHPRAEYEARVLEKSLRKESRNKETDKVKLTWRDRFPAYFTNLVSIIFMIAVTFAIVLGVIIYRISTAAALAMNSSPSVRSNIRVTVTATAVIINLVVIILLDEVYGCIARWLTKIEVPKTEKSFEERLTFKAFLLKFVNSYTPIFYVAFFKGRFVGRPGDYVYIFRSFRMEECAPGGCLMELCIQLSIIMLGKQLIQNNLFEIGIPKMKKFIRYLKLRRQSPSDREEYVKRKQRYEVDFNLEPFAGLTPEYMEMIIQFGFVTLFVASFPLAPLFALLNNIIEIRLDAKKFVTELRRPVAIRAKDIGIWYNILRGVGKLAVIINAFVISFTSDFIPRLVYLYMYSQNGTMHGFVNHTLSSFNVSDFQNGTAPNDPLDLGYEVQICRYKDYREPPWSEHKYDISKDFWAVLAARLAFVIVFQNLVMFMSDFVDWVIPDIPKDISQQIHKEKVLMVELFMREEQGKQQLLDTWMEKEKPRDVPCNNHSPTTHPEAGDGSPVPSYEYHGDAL
DNA FID counter – counter-screen for HCV NS3 helicase inhibitors: DNA intercalator displacement. DNA fluorescent intercalator displacement, fluorescence. inhibition, % at 7.9 µM. 290,000 compounds, 0.17% hits. AID 1845; in the data active = inhibition above about 37%;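 also: 0% = vehicle and 100% = reference compound; higher means more ethidium bromide displaced from hairpin DNA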
TMEM16A act – activates or potentiates the mouse TMEM16A chloride channel; Q8BHY3; HEK293 TMEM16A/YFP-H148Q/I152L, iodide quench fluorescence; hits give low values; B-score at 10 µM; 340,000 compounds, 0.3% hits; AID 623877;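 active = fluorescence-ratio B-score plate-corrected deviation score at least 3 library SD below zero, with starting fluorescence score within 5 deviations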;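 also: channel opened by trigger with iodide after compound preincubation; score built on the fluorescence ratio of max minus min over baseline; more negative score means more quench and so TMEM16A activation or potentiation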
PP1 counter – PP1-alpha (human) inhibition in PP5 counter-screen; purified PP1alpha, OMFP fluorescence; 320,000 compounds, 0.9% hits; AID 2235; inhibition, % at 6.7 µM;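 active = inhibition above the mean inhibition of all tested compounds plus 3 SD, computed separately for each screening campaign, cut at about 15% in these data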
PP5 primary – PP5 (human) phosphatase inhibition. inhibition, % at 6.7 µM. 320,000 compounds, 0.18% hits. AID 1987. P53041. purified PP5c, OMFP substrate fluorescence;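 active = inhibition above the campaign's mean inhibition across all tested compounds plus 3 SD, cut at about 9.5% in these data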;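 also: 0% = DMSO only and 100% = 100 µM cantharidin control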
Numbers without * were called inactive; i = inactive; / = no result given. The list is not random: actives were taken first. Their share in the collection is about 2.7%.

SMILES	PREPL inhibitor	TMEM16A inh	DNA FID counter	TMEM16A act	PP1 counter	PP5 primary
O=C(Cn1cnc2ccccc2c1=O)NCCC(=O)Nc1ccccc1C(F)(F)F	-18	i	-6	i	-2	3
COc1ccc(-c2cc(C(=O)NCCCN3CCOCC3)c3cc(C(C)C)ccc3n2)cc1	12	i	37*	i	-3	0
CC(C)C(=O)N=C1SC2CS(=O)(=O)CC2N1Cc1ccccc1 (stereo unspecified)	4	i	-8	i	3	2
CCN(CC)c1ccc(C(=C2C=CC(=[N+](CC)CC)C=C2)c2ccc(N(CC)CC)cc2)cc1	/	/	/	-6.6*	/	/
Cc1cccc(CNS(=O)(=O)c2csc(C(N)=O)c2)c1	24	i	-5	i	2	0
CC1CCN(CCCNC(=O)CN2C(=O)CSc3ccc(S(=O)(=O)N4CCC(C)CC4)cc32)CC1	4	i	45*	i	1	1
N#Cc1ccc(NC(=O)Nc2ccc(Oc3ccc(NC(=O)Nc4ccc(C#N)cc4)cc3)cc2)cc1	0	i	1	i	17*	7
Cc1ccc(-n2ncc3c2CCCC3NC(=O)CCc2c(C)noc2C)cc1C (stereo unspecified)	8	i	-47	i	1	4
COC(=O)c1ccc(/C=C2/SC(=S)N(CCCC(=O)Nc3ccc(O)cc3)C2=O)cc1	5	i	-14	i	16*	1
CN(C)S(=O)(=O)c1cc(NC(=O)COC(=O)Cc2ccc(Cl)cc2Cl)ccc1Cl	2	i	-7	i	0	2
COc1ccc(C(=O)N2CC(c3ccc(Cl)cc3)CC2=O)cc1 (stereo unspecified)	3	i	/	i	2	1
Cc1ccc(NC(=O)CC(=O)c2ccc([N+](=O)[O-])cc2)cc1S(=O)(=O)Nc1cccc(Cl)c1	-15	i	1	i	17*	6
CCOc1ccccc1NC(=O)C(NCC1CCCCC1)c1ccccc1 (stereo unspecified)	1	25*	-22	i	2	1
Cc1ccc(S(=O)(=O)/N=C2/NC(=O)/C(=C\c3cc(Br)cc(Br)c3O)S2)cc1	/	i	44*	i	/	/
COc1ccc(CNC(=O)C2CCC(CNS(=O)(=O)c3ccc(C)cc3)CC2)cc1 (stereo unspecified)	1	i	-40	i	-1	1
COc1ccc(C(=O)/C(C#N)=N/Nc2ccc([N+](=O)[O-])cc2)cc1	28	25*	1	i	8	3
Cc1[nH]nc2c1/C(=N\O)CCC2	-8	i	1	i	-2	0
CC(C)COc1ccc(CSCCNC(=S)Nc2ccccc2)cc1	11	100*	-19	i	3	2
O=C(Nc1nc2ccccc2n1CCN1CCCCC1)C1CCCCC1	1	25*	-3	i	4	2
CN(CC(=O)O)c1ccc(C(F)(F)F)cc1[N+](=O)[O-]	/	/	3	i	/	/
CSc1ncccc1C(=O)N1CCN(S(=O)(=O)c2ccccc2)CC1	-4	i	-10	i	0	-3
CC(=O)OC1C(=O)N(Cc2ccccc2)C1c1ccc(C)cc1 (stereo unspecified)	/	/	/	i	/	/
COc1ccc(CNC(=O)c2ccc3ccccc3n2)cc1	-10	i	-19	i	17*	4
CN(C)c1ccc(-c2noc(C3CCN(S(=O)(=O)c4cccc(Cl)c4)CC3)n2)cc1	-1	i	7	i	0	-1
N#CC(C#N)=NNc1ccc([N+](=O)[O-])cc1	10	100*	3	i	-1	3
SMILES	PREPL inhibitor	TMEM16A inh	DNA FID counter	TMEM16A act	PP1 counter	PP5 primary
COC(=O)[C@]1(C)N[C@H](CN(C)S(=O)(=O)c2ccc(-c3ccccc3)cc2)[C@@H]2C(=O)N(C)C(=O)[C@@H]21	16	/	/	/	/	/
Clc1cccc(-c2nnc(SC/C=C/c3ccccc3)n2Cc2ccco2)c1	4	i	-21	i	16*	2
CC(=O)c1ccc(NC(=O)c2ccc3c(=O)n4c(nc3c2)CCCCC4)cc1	11	i	-21	i	-1	-1
COC(=O)[C@@H]1[C@@H](C#N)C2(c3ccccc3-c3ccccc32)N(c2ccc(Cl)cc2)N1C#N	-5	25*	-21	i	3	3
CCn1c(SCC(=O)Nc2nc3ccc(C)cc3s2)nc2c(c1=O)SC(C)C2 (stereo unspecified)	43	i	-4	i	16*	-3
Cc1ccc(S(=O)(=O)/N=C2/NC(=O)/C(=C/c3ccc(Br)o3)S2)cc1	-7	25*	-11	i	10	3
CN(C)CCn1c2c(c(SCC(=O)NCc3ccccc3)nc1=O)CCCC2	-31	i	/	i	-5	1

From PubChem
